Experimental data published in PubChem BioAssay AID1159580 (chemical genetic matrix, 2015).
Out of some 5,500 compounds screened, about 2,000 (36%) were called active. Not shown: some 18% with an inconclusive outcome. Cut-off read from the data, not from the text of the source: active = normalized growth mostly below about 0.91 (no sharp cut-off); inconclusive = no clear call, values can overlap the other calls; inactive = mostly above about 0.92. The list shows a part of the results.

Assay: chemical genetic growth profiling, strain panel (AID 1159580);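 note: tested at 20 µM; growth read once vehicle control cultures reached saturation at 30 °C; 1 = growth at the plate median or of vehicle wells; lower values mean less growth of the strain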
Settings: growth OD
[1] = S. cerevisiae deletion strains, locus YAL013W, strain DEP1, active compounds read low
[2] = S. cerevisiae deletion strains, locus YBR229C, strain ROT2, active compounds read low
[3] = S. cerevisiae deletion strains, locus YDL101C, strain DUN1, active compounds read low
[4] = S. cerevisiae deletion strains, locus YDL134C, strain PPH21, active compounds read low
[5] = S. cerevisiae deletion strains, locus YDR150W, strain NUM1, active compounds read low
[6] = S. cerevisiae deletion strains, locus YEL061C, strain CIN8, active compounds read low
[7] = S. cerevisiae deletion strains, locus YGR078C, strain PAC10, active compounds read low
[8] = S. cerevisiae deletion strains, locus YHR030C, strain SLT2, active compounds read low
[9] = S. cerevisiae deletion strains, locus YHR087W, strain rtc3, active compounds read low
[10] = S. cerevisiae deletion strains, locus YJL187C, strain SWE1, active compounds read low
[11] = S. cerevisiae deletion strains, locus YJR043C, strain POL32, active compounds read low
[12] = S. cerevisiae deletion strains, locus YJR075W, strain HOC1, active compounds read low
[13] = S. cerevisiae deletion strains, locus YLR039C, strain RIC1, active compounds read low
[14] = S. cerevisiae deletion strains, locus YLR058C, strain SHM2 (second series), active compounds read low
[15] = S. cerevisiae deletion strains, locus YLR085C, strain ARP6, active compounds read low
[16] = S. cerevisiae deletion strains, locus YLR262C, strain YPT6, active compounds read low
[17] = S. cerevisiae deletion strains, locus YML094W, strain GIM5, active compounds read low
[18] = S. cerevisiae deletion strains, locus YMR219W, strain ESC1, active compounds read low
[19] = S. cerevisiae deletion strains, locus YNL153C, strain GIM3, active compounds read low
[20] = S. cerevisiae deletion strains, locus YNL298W, strain CLA4 (second series), active compounds read low
[21] = S. cerevisiae deletion strains, locus YNL322C, strain KRE1, active compounds read low
[22] = S. cerevisiae deletion strains, locus YNR030W, strain Alg12, active compounds read low
[23] = S. cerevisiae deletion strains, locus YPL055C, strain LGE1, active compounds read low
[24] = S. cerevisiae deletion strains, locus YPL241C, strain CIN2, active compounds read low
[25] = S. cerevisiae deletion strains, locus YPR135W, strain CTF4, active compounds read low
[26] = S. cerevisiae strains, strain wild type, active compounds read low
[27] = S. cerevisiae deletion strains, locus YMR263W, strain SAP30, active compounds read low
[28] = S. cerevisiae deletion strains, locus YMR307W, strain GAS1, active compounds read low

Measured: normalized growth

S=c1nccc(-c2ccc(Cl)cc2)[nH]1
inactive: [5] 1.04 | [8] 0.722 | [9] 0.912 | [10] 0.969 | [12] 0.949 | [13] 1.01 | [14] 0.957 | [16] 1.05 | [17] 0.879 | [21] 0.988
active: [1] 0.881 | [2] 0.861 | S. cerevisiae deletion strains, locus YCL061C, strain MRC1, active compounds read low 0.84 | [3] 0.844 | [4] 0.882 | [6] 0.904 | [7] 0.831 | [11] 0.818 | S. cerevisiae deletion strains, locus YKL190W, strain CNB1, active compounds read low 0.849 | [15] 0.413 | [18] 0.918 | [19] 0.895 | [20] 0.76 | [22] 0.694 | S. cerevisiae deletion strains, locus YOL006C, strain TOP1, active compounds read low 0.36 | [23] 0.631 | [24] 0.748 | [25] 0.554 | [26] 0.882

COC(=O)CSc1ncnc2c(C)csc12
inactive: [1] 0.989 | [2] 0.998 | [3] 0.959 | [4] 0.973 | [5] 0.948 | [6] 0.978 | [7] 0.988 | [8] 0.802 | [9] 0.998 | [11] 0.973 | [12] 0.974 | [13] 0.958 | [14] 0.995 | [15] 0.9 | [16] 0.985 | [17] 0.949 | [18] 1 | [27] 0.981 | [28] 0.903 | [19] 0.994 | [20] 0.945 | [21] 1 | [22] 0.981 | [23] 0.953 | [24] 0.986 | [25] 0.818

COC(=O)CSc1nc2ccc(Cl)cc2s1
inactive: [1] 0.964 | [2] 0.932 | [3] 0.906 | [5] 1.02 | [6] 0.96 | [7] 0.958 | [9] 0.942 | [10] 0.949 | [11] 0.977 | [12] 0.955 | [13] 0.842 | [16] 0.891 | [17] 0.901 | [18] 0.962 | [27] 1 | [28] 1.15 | [19] 0.962 | [20] 0.877 | [21] 0.959 | [22] 0.975 | [23] 0.92 | [25] 0.685
active: [8] 0.491 | [14] 0.932 | [15] 0.744 | [24] 1.18 [resistant]

O=C1NN=C2C3CC4CC12CC1(C3)C(=O)NN=C41
inactive: [1] 0.992 | [2] 0.999 | [3] 1 | [4] 1.01 | [5] 1 | [6] 0.997 | [7] 1.01 | S. cerevisiae deletion strains, locus YGR229C, strain SMI1, active compounds read low 1 | [8] 1.03 | [9] 0.974 | [11] 1.02 | [12] 1.02 | [13] 1.05 | [14] 1 | [15] 0.989 | [16] 1.03 | [17] 0.974 | [18] 1 | [27] 0.974 | [19] 1.02 | [20] 0.983 | [21] 1.02 | [22] 0.978 | [23] 0.981 | [24] 0.998 | [25] 1.01 | [26] 0.999
